Experiment [1] addresses Cytochrome P450 2D6 (Homo sapiens) (UniProt P10635). Description: qHTS Assay for Inhibitors and Substrates of Cytochrome P450 2D6 (AID 891; active = well fitted curve in the direction sought with a large enough effect; an effect the other way counts as inactive or inconclusive; note: potency is the fitted concentration of half-maximal effect; nearly all actives have a fitted effect of over 60% in size). Put shortly: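 Luminescent read-out of luciferin formed by 5 nM human CYP2D6 demethylating 30 uM Luciferin-ME EGE (Km level) over 60 min at room temperature after NADPH regeneration addition. Data normalized to full inhibition by 1.43 uM quinidine.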
In general terms: Quantitative high-throughput screening tests each substance at several concentrations.

Experiment [2] can be described thus: qHTS Assay for Identification of Small Molecule Agonists for Hypoxia Response Element Signaling Pathway (AID 914; active = well fitted activation curve with a large enough effect in the signal ratio, with a control signal flat, not every such curve was filed as active; the % refers to the signal ratio; note: % of control where 0% means no effect). The settings on record: ME-180 HRE-bla reporter, beta-lactamase ratio, CoCl2, 17 h; activation: hits give high values. The procedure, abridged:
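Compounds in a titration series were added to ME-180 reporter cells alongside an EC50 level of CoCl2. After 17 hours, beta-lactamase activity was read as the 460nm/530nm emission ratio of CCF4, giving AC50 values.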

In experiment [3] the target is Tyrosyl-DNA phosphodiesterase 1 (Homo sapiens) (UniProt Q9NUW8). Kind of experiment: Confirmation Assay for Inhibitors of Tyrosyl-DNA Phosphodiesterase (TDP1) (AID 489007; active = well fitted curve in the direction sought with a large enough effect; an effect the other way counts as inactive or inconclusive; note: potency is the fitted concentration of half-maximal effect; nearly all actives have a fitted effect of over 40% in size). The following applies: recombinant human TDP1 enzymatic activity, dose-response. Put shortly:
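Loss of AlphaScreen signal reports Tdp1 cleavage of a dual-labelled DNA substrate. Conditions: 1 nM E. coli-derived enzyme, 15 nM substrate, 15 min compound preincubation, 5 min reaction, 10 min bead incubation, all at room temperature.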

Experiment [4] in a line: qHTS profiling for inhibitors of Plasmodium falciparum proliferation (AID 504749; active = well fitted curve in the direction sought with a large enough effect; an effect the other way counts as inactive or inconclusive; note: potency is the fitted concentration of half-maximal effect; nearly all actives have a fitted effect of over 60% in size). The following applies: P. falciparum in erythrocytes, SYBR Green DNA, 72 h. The procedure, abridged:
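SYBR Green fluorescence (ex 485 nm, em 535 nm) reports parasite DNA after 72 h compound exposure of infected red cells at 0.3% parasitemia, 2.5% hematocrit; signal normalized to 0.29 uM artemisinin and vehicle wells.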

Experiment [5] addresses Lysosomal acid glucosylceramidase (Homo sapiens) (UniProt P04062). Description: Glucocerebrosidase-p2 (AID 348; in the data active = potency below about 10 µM; note: potency is the fitted concentration of half-maximal effect). The following applies: purified GBA, blue fluorogenic substrate, 40 min. The procedure, abridged: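 Normal human glucocerebrosidase (0.2 nM) with blue fluorogenic substrate (80 uM final) in citrate/phosphate pH 5.9 with 10mM sodium taurocholate, 0.01% tween-20; 40 min RT, NaOH/glycine stop; fluorescence Ex 365/Em 440; AC50 from a titration from 0.6 nM upwards.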

Experiment [6] is described as follows: AP1 Signaling Pathway (AID 357).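 Note: ME-180 reporter cells stimulated with EGF at its EC50 level; % is set by controls: 0 for no effect and ±100 for the full control effect.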 The following applies: ME-180 AP-1-bla reporter, EGF-induced, beta-lactamase ratio, 5 h; at 7.69 µM (top of the series) unless noted. The procedure, abridged:
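A ratiometric CCF4 readout (405 nm excitation; 460 and 530 nm emission) quantified AP-1-driven beta-lactamase in ME-180 cells after 5 h with compound and EC50 EGF; AC50 values were derived for activators and inhibitors.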

The target in experiment [7] is Cytochrome P450 1A2 (Homo sapiens) (UniProt P05177). Description: p450-cyp1a2 (AID 410; calls by dose curve; note: potency is the fitted concentration of half-maximal effect). Put shortly:
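Read-out is luminescence from luciferin produced by CYP1A2 demethylation of Luciferin-ME (100uM, at Km). Detection reagent stopped the 60 min NADPH-dependent reaction; signals were normalized to 57 uM furafylline.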

A short description of experiment [8]: NFAT Signaling Pathway (AID 444).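 Note: carbachol stimulus at about its EC50 of 1 µM final; % is set by controls: 0 for no effect and ±100 for the full control effect.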 The settings on record: Jurkat NFAT-bla M1, carbachol, beta-lactamase ratio, 5 h; at 7.69 µM (top of the series) unless noted. The procedure, abridged: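 Jurkat cells with NFAT-driven β-lactamase reporter and co-expressed M1 receptor, stimulated with carbachol (final 1 uM, ~EC50), compound titration, 5 h at 37 °C. CCF4 loaded 1 h at RT; 460/530 nm ratio gave %activity and AC50.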

A short description of experiment [9]: Stat Signaling Pathway (AID 446).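 Note: ME-180 cervical cancer cells given 40 pM IL-6 alongside compound; SIE-controlled beta-lactamase reporter measured as 460/530 nm FRET emission ratio; % is set by controls: 0 for no effect and ±100 for the full control effect.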 The settings on record: ME-180 (cervical carcinoma) SIE beta-lactamase reporter, IL-6 stimulated, 5 h; at 7.69 µM (top of the series) unless noted. The procedure, abridged: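 Compound effects on IL-6-induced STAT reporter activity were measured in ME-180 cells. After overnight culture, cells were co-treated with 40 pM IL-6 for 5 hrs before beta-lactamase substrate loading at room temperature.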

The target in experiment [10] is Glucocorticoid receptor (Homo sapiens) (UniProt P04150). Description: GR-GFP Redistribution (AID 450;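 active = compounds whose dose series gives a full or clear partial fitted curve of increased nuclear translocation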; note: potency is the fitted concentration of half-maximal effect). The following applies: U2OS GR-GFP nuclear translocation, laser cytometry, 2 h.
Experiment [11] shares this target. Kind of experiment: GR-EFC Redistribution (AID 451; calls by dose curve; note: potency is the fitted concentration of half-maximal effect). The following applies: CHO-K1 GR-EFC translocation, beta-gal luminescence, 2 h. The procedure, abridged:
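CHO-K1 cells expressing nuclear EA and GR-ED fragments of b-gal; compounds titrated up to 46 uM final, 2 h at 37 C. GR nuclear translocation read as complemented b-gal luminescence after 1 h RT detection.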

Experiment [12] deals with Mitogen-activated protein kinase 10 (Mus musculus) (UniProt Q61831). Description: JNK3 AlphaScreen Assay (AID 530).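 Note: kinase came from lysate of stimulated human HepG2 cells; signal reports phosphorylation of biotinylated GST-cJun 1-79 at Ser73 with 10 µM ATP; % is set by controls: 0 for no effect and ±100 for the full control effect.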 Put shortly:
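HepG2 lysate (IL-1b/TNFa pre-activated) + biotin-GST-cJun 1-79 + anti-pSer73 cJun; cpd titration, 15 min RT; ATP 10 uM start; Tris pH 7.6, MgCl2, DTT, vanadate; beads in EDTA buffer; AlphaScreen.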

Experiment [13] deals with 3',5'-cyclic-AMP phosphodiesterase 4B (Homo sapiens) (UniProt Q07343). Description: qHTS Assay for Inhibitors of PDE-IV (AID 607; active = well fitted activation curve with a large enough effect in the main read-out, with a control signal flat, not every such curve was filed as active; note: % of control where 0% means no effect). The procedure, abridged:
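ACTOne HEK293 cells carry a modified cAMP-gated CNG channel and express endogenous PDE4; plated 1000 cells/well, compounds up to 22.9 uM final. Membrane-potential dye fluorescence (ex 535/em 590) was read; parental cells received 10 uM forskolin + 100 uM RO 20-1724.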

Unmarked numbers belong to inactive results. Results filed as inconclusive are left out. Activity calls are given as the source filed them. Unless noted, calls come from the whole dose curve; as a rule, active = well fitted curve in either direction with a large enough effect (not every such curve was filed as active); inconclusive = small, poorly fitted or top-dose-only effect, or another doubt; inactive = flat fitted curve, though single readings scatter.

Sequence of Glucocorticoid receptor (Homo sapiens) (P04150 whole entry, looked up): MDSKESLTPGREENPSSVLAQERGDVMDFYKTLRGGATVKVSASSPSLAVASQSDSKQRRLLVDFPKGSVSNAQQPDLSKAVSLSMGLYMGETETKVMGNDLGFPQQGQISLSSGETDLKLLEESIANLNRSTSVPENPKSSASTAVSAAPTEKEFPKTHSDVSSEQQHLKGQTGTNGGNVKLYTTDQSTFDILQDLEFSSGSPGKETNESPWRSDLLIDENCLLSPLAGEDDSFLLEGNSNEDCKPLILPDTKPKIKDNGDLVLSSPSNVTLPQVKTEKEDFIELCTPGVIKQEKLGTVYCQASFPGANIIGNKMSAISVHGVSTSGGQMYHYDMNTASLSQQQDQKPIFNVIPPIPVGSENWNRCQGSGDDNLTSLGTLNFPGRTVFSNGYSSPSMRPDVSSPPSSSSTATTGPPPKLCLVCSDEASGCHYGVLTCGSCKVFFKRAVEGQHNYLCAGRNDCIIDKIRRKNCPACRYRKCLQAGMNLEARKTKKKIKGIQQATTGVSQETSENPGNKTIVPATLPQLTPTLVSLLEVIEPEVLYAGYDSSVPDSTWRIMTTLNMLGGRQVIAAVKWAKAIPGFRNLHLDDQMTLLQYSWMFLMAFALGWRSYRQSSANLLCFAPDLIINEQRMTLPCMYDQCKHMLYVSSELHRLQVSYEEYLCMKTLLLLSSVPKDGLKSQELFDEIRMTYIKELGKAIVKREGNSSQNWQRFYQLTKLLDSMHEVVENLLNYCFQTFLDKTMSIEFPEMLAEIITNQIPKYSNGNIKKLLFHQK
Sequence of Cytochrome P450 2D6 (Homo sapiens) (P10635 whole entry, looked up): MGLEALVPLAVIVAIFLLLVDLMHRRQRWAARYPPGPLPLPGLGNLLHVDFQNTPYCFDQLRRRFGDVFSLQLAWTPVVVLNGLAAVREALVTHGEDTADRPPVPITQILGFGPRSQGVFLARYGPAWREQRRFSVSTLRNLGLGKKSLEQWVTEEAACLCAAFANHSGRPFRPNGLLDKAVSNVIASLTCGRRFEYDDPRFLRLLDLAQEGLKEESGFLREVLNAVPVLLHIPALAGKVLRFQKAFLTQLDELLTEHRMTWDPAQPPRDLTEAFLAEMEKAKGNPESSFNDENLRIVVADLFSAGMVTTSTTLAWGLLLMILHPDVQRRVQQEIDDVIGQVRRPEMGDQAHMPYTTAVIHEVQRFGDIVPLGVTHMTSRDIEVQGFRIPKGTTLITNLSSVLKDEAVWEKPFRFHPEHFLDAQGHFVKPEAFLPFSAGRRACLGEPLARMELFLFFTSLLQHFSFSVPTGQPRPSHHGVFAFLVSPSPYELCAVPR
Sequence of Lysosomal acid glucosylceramidase (Homo sapiens) (P04062 whole entry, looked up): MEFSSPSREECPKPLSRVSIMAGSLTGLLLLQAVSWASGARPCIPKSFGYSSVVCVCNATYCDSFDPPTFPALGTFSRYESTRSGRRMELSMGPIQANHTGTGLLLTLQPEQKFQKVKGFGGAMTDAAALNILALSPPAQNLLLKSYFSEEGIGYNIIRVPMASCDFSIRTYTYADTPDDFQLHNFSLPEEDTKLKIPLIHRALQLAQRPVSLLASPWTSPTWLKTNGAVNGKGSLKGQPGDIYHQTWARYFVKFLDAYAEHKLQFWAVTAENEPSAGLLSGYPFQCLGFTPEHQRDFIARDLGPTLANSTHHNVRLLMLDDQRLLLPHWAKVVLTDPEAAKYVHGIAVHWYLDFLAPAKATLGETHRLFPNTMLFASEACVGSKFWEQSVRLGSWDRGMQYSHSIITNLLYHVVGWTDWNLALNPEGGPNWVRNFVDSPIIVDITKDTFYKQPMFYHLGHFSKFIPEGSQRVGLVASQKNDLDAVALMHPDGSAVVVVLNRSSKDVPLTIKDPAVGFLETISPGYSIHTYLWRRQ
Sequence of Tyrosyl-DNA phosphodiesterase 1 (Homo sapiens) (Q9NUW8 whole entry, looked up): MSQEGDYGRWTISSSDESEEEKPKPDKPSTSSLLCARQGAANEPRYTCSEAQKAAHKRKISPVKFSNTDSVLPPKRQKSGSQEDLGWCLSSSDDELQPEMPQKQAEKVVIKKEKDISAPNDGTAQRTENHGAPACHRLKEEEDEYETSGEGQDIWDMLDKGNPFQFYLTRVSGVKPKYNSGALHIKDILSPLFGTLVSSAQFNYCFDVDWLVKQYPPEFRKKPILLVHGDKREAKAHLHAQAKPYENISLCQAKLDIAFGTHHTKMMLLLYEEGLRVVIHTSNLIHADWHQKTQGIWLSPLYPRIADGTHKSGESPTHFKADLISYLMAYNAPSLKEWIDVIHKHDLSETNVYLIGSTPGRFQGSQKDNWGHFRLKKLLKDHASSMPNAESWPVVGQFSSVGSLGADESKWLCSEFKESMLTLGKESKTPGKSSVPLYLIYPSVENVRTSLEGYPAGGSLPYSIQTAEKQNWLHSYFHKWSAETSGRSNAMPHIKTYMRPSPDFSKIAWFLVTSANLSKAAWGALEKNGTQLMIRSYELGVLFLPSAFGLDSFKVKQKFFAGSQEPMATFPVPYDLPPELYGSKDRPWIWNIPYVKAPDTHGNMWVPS
Sequence of 3',5'-cyclic-AMP phosphodiesterase 4B (Homo sapiens) (Q07343 whole entry, looked up): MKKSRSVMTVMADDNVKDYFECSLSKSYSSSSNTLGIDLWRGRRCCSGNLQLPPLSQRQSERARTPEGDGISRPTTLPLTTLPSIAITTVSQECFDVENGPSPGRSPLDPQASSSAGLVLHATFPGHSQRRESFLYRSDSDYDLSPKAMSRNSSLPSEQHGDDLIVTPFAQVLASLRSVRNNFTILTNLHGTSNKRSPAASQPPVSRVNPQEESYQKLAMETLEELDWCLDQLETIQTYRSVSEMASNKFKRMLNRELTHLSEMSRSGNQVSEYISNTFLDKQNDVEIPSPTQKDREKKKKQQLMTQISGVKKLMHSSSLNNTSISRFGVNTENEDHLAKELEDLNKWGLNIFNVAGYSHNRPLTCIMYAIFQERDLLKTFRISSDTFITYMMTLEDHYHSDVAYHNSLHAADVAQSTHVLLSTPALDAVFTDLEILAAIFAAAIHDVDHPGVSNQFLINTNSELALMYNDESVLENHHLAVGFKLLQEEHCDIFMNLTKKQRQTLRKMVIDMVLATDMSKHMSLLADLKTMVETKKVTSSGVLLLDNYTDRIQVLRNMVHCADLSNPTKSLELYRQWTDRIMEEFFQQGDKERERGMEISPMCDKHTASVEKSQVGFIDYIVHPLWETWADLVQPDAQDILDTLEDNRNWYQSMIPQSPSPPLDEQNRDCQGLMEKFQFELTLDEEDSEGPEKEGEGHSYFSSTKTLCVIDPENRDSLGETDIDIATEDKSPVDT
Sequence of Cytochrome P450 1A2 (Homo sapiens) (P05177 whole entry, looked up): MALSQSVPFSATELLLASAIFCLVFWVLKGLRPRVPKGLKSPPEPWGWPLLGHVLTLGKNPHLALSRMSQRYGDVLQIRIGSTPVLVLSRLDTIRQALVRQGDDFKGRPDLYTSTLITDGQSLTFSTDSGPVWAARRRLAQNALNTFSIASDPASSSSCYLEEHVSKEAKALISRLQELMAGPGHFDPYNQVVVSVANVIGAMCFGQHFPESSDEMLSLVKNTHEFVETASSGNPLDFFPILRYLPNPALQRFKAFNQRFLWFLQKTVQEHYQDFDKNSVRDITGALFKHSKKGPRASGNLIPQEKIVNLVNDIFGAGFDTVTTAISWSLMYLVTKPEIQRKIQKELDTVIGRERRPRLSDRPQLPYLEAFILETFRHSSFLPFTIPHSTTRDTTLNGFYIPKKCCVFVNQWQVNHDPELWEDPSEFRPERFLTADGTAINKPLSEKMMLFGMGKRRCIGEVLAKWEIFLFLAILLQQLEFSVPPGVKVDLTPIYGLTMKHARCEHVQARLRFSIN

For the compound `COc1ccccc1-c1nc(NCc2ccccc2)c2ccccc2n1`, the Potency in experiment [1] is 1.58 µM (active).
Consider `NS(=O)(=O)c1cc2c(cc1Cl)N[C@H](Cc1ccccc1)NS2(=O)=O`, for which the activation in [2] was 4.65%.
Consider `CN(C)[C@H]1C(=O)C(C(=O)NCN2CCCC2)=C(O)[C@]2(O)C(=O)C3=C(O)c4c(O)cccc4[C@](C)(O)[C@H]3C[C@H]12`, for which the Potency in experiment [3] was 0.0794 µM (active).
In the case of `O=C(O)[C@@H](S)[C@H](S)C(=O)O`, the Potency is 10 µM (active) in [4] (parasite line A) and 7.08 µM (active) in [4] (parasite line B).
For `O=C(O)CNC(=O)c1ccccc1O`, the Potency in experiment [5] is greater than 11.4 µM; in [7] it was 5.01 µM (active); in experiment [10] it was greater than 46 µM; in experiment [11] it was greater than 9.22 µM. The activity change, negative = inhibition is 6.2% in experiment [6] and 10.4% in experiment [8]. The activity, negative = inhibition in experiment [9] was 6.14%. In addition, the Potency result in [12] and in experiment [13] was “inactive” throughout.

(Values after PubChem BioAssay (NCATS).)
